Test results as given in PubChem BioAssay.
The source made the active and inactive calls.

How the values were obtained:
[1] = test system: PRMT1 (protein arginine N-methyltransferase 1); experiment: small molecules binding arginine methyltransferase PRMT1 – biochemical, small-molecule microarray, 635 nm fluorescence, primary screen (AID 1088); details: higher = more signal;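 also: binding of Prmt1 protein to compounds spotted on small-molecule microarray slides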
[2] = growth effects on S. cerevisiae YJM789 – YJM789 clinical isolate, OD600, 24 h, basal, primary screen (AID 1089); details: higher = more signal, called active from +8 up or from −8 down;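 also: growth of clinical yeast isolate S. cerevisiae YJM 789 seeded 1000 cells per well; test concentration not given here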
[3] = S. pombe growth modifiers, basal conditions – strain 972, OD600, 24 h, no modulator, primary screen (AID 1090);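 also: basal condition with compound alone and no growth modifier present; test concentration not given here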; details: S. pombe 972 growth, higher = more signal, called active from +8 up or from −8 down
[4] = budding yeast growth modifiers under rapamycin – strain BY4716, OD600, 96 h, primary screen (AID 1091); also: test concentration not given here; details: S. cerevisiae BY4716 + rapamycin, higher = more signal, called active from +8 up or from −8 down
[5] = molecular target: Torsin-1A-interacting protein 2 (Homo sapiens) (UniProt Q8NFQ8); experiment: small molecules binding lysate-expressed LULL1 – cell lysate, human LULL1 lysate, 635/667 nm fluorescence, primary screen (AID 1092); details: small-molecule microarray, hLULL1 lysate binding, 635 nm fluorescence; higher = more signal;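 also: probe is lysate of COS7 cells overexpressing human LULL1; score merges per-feature 667 nm fluorescence with signal-to-noise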
Torsin-1A-interacting protein 2 (Homo sapiens), sequence (Q8NFQ8 whole entry, looked up): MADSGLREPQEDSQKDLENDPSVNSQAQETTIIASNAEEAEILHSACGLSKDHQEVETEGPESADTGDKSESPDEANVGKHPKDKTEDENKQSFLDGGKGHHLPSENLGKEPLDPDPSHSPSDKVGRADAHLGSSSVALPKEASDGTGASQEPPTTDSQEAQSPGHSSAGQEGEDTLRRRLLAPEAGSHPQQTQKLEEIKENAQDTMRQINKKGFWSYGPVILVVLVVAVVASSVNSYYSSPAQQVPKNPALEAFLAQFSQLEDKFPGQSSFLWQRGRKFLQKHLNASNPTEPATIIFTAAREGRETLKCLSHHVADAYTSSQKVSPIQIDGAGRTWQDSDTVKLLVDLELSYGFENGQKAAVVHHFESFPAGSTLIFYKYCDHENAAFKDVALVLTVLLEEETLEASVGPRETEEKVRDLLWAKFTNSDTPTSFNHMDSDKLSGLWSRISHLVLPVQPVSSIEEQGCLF

[6] = optical density change of DRC41 E. coli – strain DRC41, OD650, 24 h, E. coli filamentation project, primary screen (AID 1093);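 also: MC1000 strain lacking acrAB efflux and sulA so SOS filamentation is blocked; test concentration not given here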; details: E. coli DRC41 growth, higher = more signal, called active from +8 up or from −8 down
[7] = probe aLefty2 binding to arrayed compounds – biochemical, biotinylated probe, 635/667 nm fluorescence, primary screen (AID 1094); details: small-molecule microarray, higher = more signal;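 also: score merges spot fluorescence near 667 nm with spot signal-to-noise ratio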
[8] = test system: Noggin (protein binding on small-molecule microarray); experiment: small molecules binding Noggin protein – biochemical, 635/667 nm fluorescence, primary screen (AID 1095); details: 635 nm fluorescence, higher = more signal;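 also: score merges 667 nm feature fluorescence with signal to noise over triplicate slides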
[9] = molecular target: Neurogenic locus notch homolog protein 3 (Homo sapiens) (UniProt Q9UM47); experiment: small molecules binding NOTCH3 protein – biochemical, 635/667 nm fluorescence, primary screen (AID 1096); details: small-molecule microarray, 635 nm fluorescence, higher = more signal
Neurogenic locus notch homolog protein 3 (Homo sapiens), sequence (Q9UM47 whole entry, looked up): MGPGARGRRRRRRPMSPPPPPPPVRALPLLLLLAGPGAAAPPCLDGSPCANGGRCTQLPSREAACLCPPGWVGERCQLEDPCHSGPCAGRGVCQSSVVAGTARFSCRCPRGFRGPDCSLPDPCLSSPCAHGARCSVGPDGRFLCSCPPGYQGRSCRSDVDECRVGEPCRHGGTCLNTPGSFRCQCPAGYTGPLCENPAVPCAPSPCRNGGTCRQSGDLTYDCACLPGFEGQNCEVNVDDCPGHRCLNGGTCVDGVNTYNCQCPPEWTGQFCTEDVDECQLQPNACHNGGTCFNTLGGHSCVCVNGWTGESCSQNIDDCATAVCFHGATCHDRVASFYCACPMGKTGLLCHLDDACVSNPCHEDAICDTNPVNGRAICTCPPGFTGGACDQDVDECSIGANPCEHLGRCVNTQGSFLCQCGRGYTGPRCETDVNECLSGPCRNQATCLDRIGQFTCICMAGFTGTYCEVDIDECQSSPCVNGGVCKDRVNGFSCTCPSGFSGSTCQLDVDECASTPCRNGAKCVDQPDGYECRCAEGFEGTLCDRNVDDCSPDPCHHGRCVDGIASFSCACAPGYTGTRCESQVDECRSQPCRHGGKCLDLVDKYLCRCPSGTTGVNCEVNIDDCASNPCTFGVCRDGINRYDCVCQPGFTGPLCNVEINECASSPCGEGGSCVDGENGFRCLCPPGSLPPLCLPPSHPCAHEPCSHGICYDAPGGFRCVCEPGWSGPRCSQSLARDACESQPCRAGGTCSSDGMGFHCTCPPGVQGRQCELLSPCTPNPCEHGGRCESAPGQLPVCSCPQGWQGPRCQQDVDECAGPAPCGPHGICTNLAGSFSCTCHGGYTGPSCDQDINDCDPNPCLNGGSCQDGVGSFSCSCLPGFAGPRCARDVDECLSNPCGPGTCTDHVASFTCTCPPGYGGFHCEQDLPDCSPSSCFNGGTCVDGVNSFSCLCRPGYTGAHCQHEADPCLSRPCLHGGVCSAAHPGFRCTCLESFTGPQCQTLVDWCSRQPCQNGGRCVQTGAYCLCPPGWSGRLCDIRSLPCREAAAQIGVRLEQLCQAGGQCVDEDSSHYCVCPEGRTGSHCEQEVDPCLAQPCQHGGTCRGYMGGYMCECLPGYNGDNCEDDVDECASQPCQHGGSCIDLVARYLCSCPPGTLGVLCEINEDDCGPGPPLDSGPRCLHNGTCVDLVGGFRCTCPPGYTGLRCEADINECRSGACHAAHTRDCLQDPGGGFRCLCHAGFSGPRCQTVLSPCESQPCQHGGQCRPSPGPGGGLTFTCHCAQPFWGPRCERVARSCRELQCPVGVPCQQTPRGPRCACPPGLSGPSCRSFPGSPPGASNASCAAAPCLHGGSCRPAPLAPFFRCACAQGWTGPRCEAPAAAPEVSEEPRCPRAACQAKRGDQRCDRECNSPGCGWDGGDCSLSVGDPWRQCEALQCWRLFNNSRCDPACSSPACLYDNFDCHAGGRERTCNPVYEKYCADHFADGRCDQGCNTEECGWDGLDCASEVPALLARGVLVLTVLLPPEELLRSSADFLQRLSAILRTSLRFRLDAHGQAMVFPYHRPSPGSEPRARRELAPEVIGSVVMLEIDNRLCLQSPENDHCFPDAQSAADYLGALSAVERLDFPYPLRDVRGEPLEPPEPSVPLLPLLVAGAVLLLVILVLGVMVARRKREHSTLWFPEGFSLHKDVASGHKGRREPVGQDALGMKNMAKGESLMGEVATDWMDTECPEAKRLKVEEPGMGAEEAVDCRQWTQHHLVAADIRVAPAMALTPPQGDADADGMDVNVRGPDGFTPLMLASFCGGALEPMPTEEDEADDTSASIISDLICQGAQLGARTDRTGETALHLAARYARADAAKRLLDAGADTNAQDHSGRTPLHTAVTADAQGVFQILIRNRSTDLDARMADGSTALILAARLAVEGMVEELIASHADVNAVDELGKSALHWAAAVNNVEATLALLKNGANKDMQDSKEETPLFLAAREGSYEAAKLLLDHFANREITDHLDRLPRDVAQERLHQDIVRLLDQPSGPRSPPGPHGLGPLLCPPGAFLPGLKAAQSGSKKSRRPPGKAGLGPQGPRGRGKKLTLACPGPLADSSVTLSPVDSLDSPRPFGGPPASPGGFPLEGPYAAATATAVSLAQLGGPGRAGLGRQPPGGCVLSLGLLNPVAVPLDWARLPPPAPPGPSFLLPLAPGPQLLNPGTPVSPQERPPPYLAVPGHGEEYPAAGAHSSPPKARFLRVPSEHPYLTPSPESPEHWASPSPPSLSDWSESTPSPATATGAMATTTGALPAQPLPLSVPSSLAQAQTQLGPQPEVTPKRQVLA

[10] = probe aEGFR binding to arrayed compounds – biochemical, biotinylated probe, 635/667 nm fluorescence, primary screen (AID 1097); details: small-molecule microarray, higher = more signal;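 also: probe is a biotinylated anti-EGFR antibody binding compounds printed on slides; score combines fluorescence near 667 nm and signal to noise of each spot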

SMILES	composite z-score [1]	z-score [2]	z-score [3]	z-score [4]	composite z-score [5]	z-score [6]	composite z-score [7]	composite z-score [8]	composite z-score [9]	composite z-score [10]
CC(=O)NCCCC[C@@H]1NC(=O)[C@@H]2C[C@H](C(=O)NCCCCCN)[C@H](c3ccc(O)cc3)N2C1=O	1.32	0.0163 (inactive)	-0.747 (inactive)	0.536 (inactive)	2.25	2.29 (inactive)	0.5	0.61	1.14	0.328
COc1ccc([Si](C)(C)[C@H]2[C@H](CC(=O)N3CCC[C@H]3CO)O[C@@]3(C(=O)N(Cc4ccc(N5CCOC5=O)cc4)c4ccccc43)[C@@H]2C)cc1	1.56	-0.546 (inactive)	0.0871 (inactive)	-0.38 (inactive)	2.31	1.08 (inactive)	-0.0063	1.32	1.11	-0.0409
CC(C)C(CO)N1C(=O)[C@@H]2C3C(=O)OCCC/C=C\[C@H]3OC23C=CCN(Cn2nnc4ccccc42)C(=O)[C@@H]13 (stereo not given in full)	0.828	0.0005 (inactive)	-0.299 (inactive)	0.0668 (inactive)	3.72	0.167 (inactive)	-0.159	-0.421	0.144	-0.268
C=CC[C@@H](OC(=O)Nc1ccc(OC)cc1)c1ccc(O)c(F)c1	0.349	-23.4 (active)	-20.3 (active)	-2.74 (inactive)	2.09	0.92 (inactive)	-0.146	-0.488	-0.6	-0.241
CCN(CC)c1ccc(N2CC=CC34O[C@@H]5/C=C\CCCOC(=O)C5[C@H]3C(=O)N(C(C)CO)[C@@H]4C2=O)cc1 (stereo not given in full)	0.428	-0.991 (inactive)	-1.47 (inactive)	-0.497 (inactive)	0.347	1.42 (inactive)	-0.243	-0.045	0.204	-0.189
COc1cccc(C)c1NC(=O)O[C@H]1[C@H](OC(=O)Nc2ccccc2-c2ccccc2)[C@H](OC(=O)Nc2ccccc2-c2ccccc2)[C@@H](OC)O[C@@H]1CO	1.54	1.24 (inactive)	0.671 (inactive)	5.69 (inactive)	3.18	0.0918 (inactive)	0.225	1.14	1.07	-0.0824
COc1ccc([Si](C)(C)[C@@H]2[C@@H](CC(=O)N(CCO)Cc3ccccc3)O[C@]3(C(=O)N(Cc4cccc(N5CCCCC5=O)c4)c4ccccc43)[C@H]2C)cc1	1.42	1.42 (inactive)	-0.0344 (inactive)	3.5 (inactive)	2.38	1.02 (inactive)	0.232	1.45	0.948	-0.151
CC(C)[Si](C#CCCCC#N)(O[C@H](c1ccccc1)c1cn(Cc2ccccc2)nn1)C(C)C	1.36	-1.45 (inactive)	-2.74 (inactive)	-2.8 (inactive)	0.573	1.84 (inactive)	-0.119	0.509	1.09	-0.0681
C=CCNC(=O)[C@@H]1[C@H]2C(=O)O[C@H](c3ccccc3)[C@H](c3ccccc3)N2[C@H](c2ccc(O)cc2)[C@@]12C(=O)N(C(=O)OCCOC)c1ccc(C#CC3=CCCCC3)cc12	1.49	0.675 (inactive)	0.428 (inactive)	0.969 (inactive)	2.25	-0.633 (inactive)	-0.156	1.14	1.09	-0.0697
O=C(c1ccccc1)N1C(=O)[C@]2(Cc3ccccc31)N=C(c1ccc(OCCCO)cc1)O[C@@H]2c1ccccc1	1.54	0.525 (inactive)	0.171 (inactive)	3.7 (inactive)	3.25	0.0249 (inactive)	-0.0059	1.12	1.07	-0.157
COc1cc(NN2C(C(O)c3ccco3)C=CC3C(=O)N(C)C(=O)C32)cc(OC)c1OC (stereo not given)	0.865	-0.0402 (inactive)	1.06 (inactive)	0.462 (inactive)	0.873	-1.87 (inactive)	0.413	0.382	-0.254	0.232
COc1ccc([Si](C)(C)[C@@H]2[C@@H](CCO)O[C@]3(C(=O)N(Cc4ccccc4)c4ccc(N5C(=O)c6cccc7cccc5c67)cc43)[C@H]2C)cc1	0.473	0.849 (inactive)	1.97 (inactive)	37.1 (active)	0.984	0.89 (inactive)	-0.186	-0.129	-0.0162	-0.177
COc1ccc([Si](C)(C)[C@@H]2[C@@H](CCO)O[C@]3(C(=O)N(Cc4ccccc4)c4ccc(NC(=O)[C@H](C)O)cc43)[C@H]2C)cc1	1.54	2.85 (inactive)	0.386 (inactive)	7.41 (inactive)	2	0.655 (inactive)	-0.0766	1.25	1.05	-0.067
COC(=O)C(CC#Cc1ccc2c(c1)[C@]1(C(=O)N2)[C@H](c2ccc(O)cc2)N2[C@H](c3ccccc3)[C@H](c3ccccc3)OC(=O)[C@H]2[C@@H]1C(=O)NC[C@H](O)c1ccccc1)C(=O)OC	1.55	0.31 (inactive)	0.174 (inactive)	-0.131 (inactive)	1.97	-0.968 (inactive)	0.0634	0.668	1.09	0.128
COC(=O)[C@@]1(Cc2ccc(OC)cc2)[C@H]2c3cc(C(=O)N4CCCC4)n(CCc4c[nH]c5ccc(OC)cc45)c3C[C@H]2CN1C(=O)c1ccccc1	0.0079	0.425 (inactive)	1.84 (inactive)	4.15 (inactive)	3.03	-0.669 (inactive)	0.722	-0.0307	1.02	0.318
